From ChEMBL document CHEMBL5606458, “ASAP - ZIKV NS2B-NS3 protease fluorescence single point” (2024) come the findings set out here.

Molecules are shown by their SMILES. In all, about 2,700 compounds went through this assay and about 160 (5.9%) showed an effect of 50% or more. The sample holds strong results, similar compounds and a random draw of the others, so the mix is not that of the screen.

The assay addresses Nonstructural protein 3 (Zika virus) (UniProt A0A024AXB9).

Chain of Nonstructural protein 3 (Zika virus) (A0A024AXB9 as listed by the source): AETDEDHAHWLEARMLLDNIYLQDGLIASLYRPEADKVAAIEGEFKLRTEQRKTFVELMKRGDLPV

As for `CNc1cc(COc2cccnc2F)nc(N2CCNCC2)n1`, the inhibition is, setting by setting: (PRVABC59, Concentration 49.5 uM, Number of replicates 2.0, Standard deviation 2.059359081452019 %) 4.89%; (PRVABC59, Concentration 99.01 uM, Number of replicates 2.0, Standard deviation 2.151250675148563 %) 12.3%; (PRVABC59, Concentration 198.0 uM, Number of replicates 2.0, Standard deviation 2.3891841335084476 %) 24%.
In the case of `CCn1ccnc(N2CC[C@H](c3ccc(F)cc3)C2)c1=O`, the inhibition by setting is: (PRVABC59, Concentration 49.5 uM, Number of replicates 2.0, Standard deviation 0.27991239382631117 %) 8.78%; (PRVABC59, Concentration 99.01 uM, Number of replicates 2.0, Standard deviation 0.05869134101275442 %) 18.2%; (PRVABC59, Concentration 198.0 uM, Number of replicates 2.0, Standard deviation 0.2009049231321535 %) 32.5%.
Turning to `c1ccc2c(CN3CCC(n4cccn4)CC3)c[nH]c2c1`, the inhibition by setting is: (PRVABC59, Concentration 49.5 uM, Number of replicates 2.0, Standard deviation 0.7832462431332359 %) 26.9%; (PRVABC59, Concentration 99.01 uM, Number of replicates 2.0, Standard deviation 1.440111283496493 %) 42.5%; (PRVABC59, Concentration 198.0 uM, Number of replicates 2.0, Standard deviation 0.6771494756145803 %) 60.2%.
Turning to `NC(=O)C1CCN(Cc2c[nH]c3ccccc23)CC1`, the inhibition (PRVABC59, Concentration 49.5 uM, Number of replicates 2.0, Standard deviation 3.887096953751933 %) came to 5.72%; the inhibition (PRVABC59, Concentration 99.01 uM, Number of replicates 2.0, Standard deviation 2.3727111220616615 %) came out at 14.1%; the inhibition (PRVABC59, Concentration 198.0 uM, Number of replicates 2.0, Standard deviation 2.367525373820881 %) was 27.9%.
Regarding `NC(=O)[C@H]1CCCN(Cc2c[nH]c3ccccc23)C1`, the inhibition is, setting by setting: (PRVABC59, Concentration 49.5 uM, Number of replicates 2.0, Standard deviation 3.1390869089666538 %) 3.79%; (PRVABC59, Concentration 99.01 uM, Number of replicates 2.0, Standard deviation 3.56900861889403 %) 10.6%; (PRVABC59, Concentration 198.0 uM, Number of replicates 2.0, Standard deviation 2.510612912991002 %) 20.5%.
On to `O=C(O)c1ccn(C2CCN(Cc3c[nH]c4ccccc34)CC2)n1`, for which the inhibition is, setting by setting: (PRVABC59, Concentration 49.5 uM, Number of replicates 2.0, Standard deviation 1.5195725914554161 %) 20.5%; (PRVABC59, Concentration 99.01 uM, Number of replicates 2.0, Standard deviation 1.1461623032421138 %) 35.4%; (PRVABC59, Concentration 198.0 uM, Number of replicates 2.0, Standard deviation 1.0942994260377004 %) 52.6%.
`NC[C@H]1C[C@@H](NC(=O)[C@@H](NC(=O)OCc2ccccc2)c2ccc(OCc3ccccc3)cc2)C1`: the inhibition runs as follows: (PRVABC59, Concentration 49.5 uM, Number of replicates 2.0, Standard deviation 0.8838686407925086 %) 24%; (PRVABC59, Concentration 99.01 uM, Number of replicates 2.0, Standard deviation 0.4383595932929543 %) 66.8%; (PRVABC59, Concentration 198.0 uM, Number of replicates 2.0, Standard deviation 0.05241044906026695 %) 91.6%.
As for `NC[C@H]1C[C@H](NC(=O)[C@@H](NC(=O)OCc2ccccc2)c2ccc(OCc3ccccc3)cc2)C1`, the inhibition (PRVABC59, Concentration 49.5 uM, Number of replicates 2.0, Standard deviation 1.2395145381206512 %) was 10.3%; the inhibition (PRVABC59, Concentration 99.01 uM, Number of replicates 2.0, Standard deviation 2.826506577153246 %) was 46.7%; the inhibition (PRVABC59, Concentration 198.0 uM, Number of replicates 2.0, Standard deviation 0.7649713696189122 %) turned out to be 82.7%.
Take `COc1cnccc1NC(=O)c1cccn(CC(C)C)c1=O`: the inhibition by setting is: (PRVABC59, Concentration 49.5 uM, Number of replicates 2.0, Standard deviation 2.517858799186995 %) 14.1%; (PRVABC59, Concentration 99.01 uM, Number of replicates 2.0, Standard deviation 2.0130939800794283 %) 24.9%; (PRVABC59, Concentration 198.0 uM, Number of replicates 2.0, Standard deviation 1.1565850502914639 %) 38%.
Turning to `O=C1NCc2ccccc2C12CCN(C1CS(=O)(=O)C1)CC2`, the inhibition by setting is: (PRVABC59, Concentration 49.5 uM, Number of replicates 2.0, Standard deviation 2.478163590707131 %) -2.5%; (PRVABC59, Concentration 99.01 uM, Number of replicates 2.0, Standard deviation 1.6189007436906162 %) -1.76%; (PRVABC59, Concentration 198.0 uM, Number of replicates 2.0, Standard deviation 2.7604333789428463 %) -2.06%.
Regarding `N#C[C@H](c1c[nH]c2ccccc12)N1CCCCC1`, the inhibition was found to be 2.57% (PRVABC59, Concentration 49.5 uM, Number of replicates 2.0, Standard deviation 0.9976655532404076 %); 3.53% (PRVABC59, Concentration 99.01 uM, Number of replicates 2.0, Standard deviation 2.0662033924754 %); 2.01% (PRVABC59, Concentration 198.0 uM, Number of replicates 2.0, Standard deviation 2.2933585318984724 %).
Regarding `CC(C)(CO)NC(=O)c1cc(Cl)cc(NC(=O)c2cc(Cl)ccc2O)c1`, the inhibition runs as follows: (PRVABC59, Concentration 49.5 uM, Number of replicates 2.0, Standard deviation 2.1093755895168673 %) 7.55%; (PRVABC59, Concentration 99.01 uM, Number of replicates 2.0, Standard deviation 4.458409623609473 %) 13.5%; (PRVABC59, Concentration 198.0 uM, Number of replicates 2.0, Standard deviation 1.5634862358558868 %) 19.6%.
`CN(C)Cc1ccc(C(=O)Nc2cc(Cl)cc(C(=O)NC(C)(C)CO)c2)[nH]1`: the inhibition by setting is: (PRVABC59, Concentration 49.5 uM, Number of replicates 2.0, Standard deviation 0.7294034755731748 %) 25.7%; (PRVABC59, Concentration 99.01 uM, Number of replicates 2.0, Standard deviation 0.13537432871783928 %) 38.6%; (PRVABC59, Concentration 198.0 uM, Number of replicates 2.0, Standard deviation 2.37813693875156 %) 53.1%.
For the compound `CN(C)Cc1cccc(C(=O)Nc2cc(Cl)cc(C(=O)NC(C)(C)CO)c2)c1`, the inhibition (PRVABC59, Concentration 49.5 uM, Number of replicates 2.0, Standard deviation 1.8243044214328226 %) came out at 6.06%; the inhibition (PRVABC59, Concentration 99.01 uM, Number of replicates 2.0, Standard deviation 1.3712089412013073 %) worked out at 12.5%; the inhibition (PRVABC59, Concentration 198.0 uM, Number of replicates 2.0, Standard deviation 2.8457565601547175 %) was 22%.
Consider `O=C(Nc1ccc2c(c1)B(O)OC2)c1cccc(OCc2c(Cl)cccc2Cl)c1`, for which the inhibition was found to be 13.7% (PRVABC59, Concentration 49.5 uM, Number of replicates 2.0, Standard deviation 1.6182218422548027 %); 18.1% (PRVABC59, Concentration 99.01 uM, Number of replicates 2.0, Standard deviation 3.3767515547267357 %); 26.3% (PRVABC59, Concentration 198.0 uM, Number of replicates 2.0, Standard deviation 1.8193304189589607 %).
For the compound `O=C(NC[C@H]1CCCO1)c1cc(Cl)ccc1NS(=O)(=O)c1ccc(Oc2ccccc2Cl)cc1`, the inhibition is, setting by setting: (PRVABC59, Concentration 49.5 uM, Number of replicates 2.0, Standard deviation 0.526737151348054 %) 37%; (PRVABC59, Concentration 99.01 uM, Number of replicates 2.0, Standard deviation 0.29372509619508946 %) 35.9%; (PRVABC59, Concentration 198.0 uM, Number of replicates 2.0, Standard deviation 0.7843616173322282 %) 19.9%.
Take `O=C(NC[C@H]1CCOC1)c1cc(Cl)ccc1NS(=O)(=O)c1ccc(Oc2ccccc2Cl)cc1`: the inhibition amounted to 16.4% (PRVABC59, Concentration 49.5 uM, Number of replicates 2.0, Standard deviation 4.1620208465884945 %); 31.6% (PRVABC59, Concentration 99.01 uM, Number of replicates 2.0, Standard deviation 1.5720504754733005 %); 23.3% (PRVABC59, Concentration 198.0 uM, Number of replicates 2.0, Standard deviation 3.020626194849933 %).

For orientation: inhibition means the drop in the measured response relative to a control, in per cent.
